Here are results for 9 compounds from PubChem BioAssay (NCI).

What all share (experiment): NCI-60 one-dose screen, 48 h (100 = growth as untreated, 0 = no growth, -100 = all killed)
Holding throughout (details): 10 µM unless noted

In experiment [1] the test system is RPMI-8226 leukemia.
Experiment [2] deals with OVCAR-8 ovarian.
For experiment [3], the system named is OVCAR-5 ovarian.
Experiment [4] relates to OVCAR-4 ovarian.
The subject of experiment [5] is SK-OV-3 ovarian.
Experiment [6] relates to OVCAR-3 ovarian.
For experiment [7], the system named is HS 578T breast.
Experiment [8] relates to NCI/ADR-RES ovarian.
Experiment [9] has as its system T-47D breast.
The subject of experiment [10] is BT-549 breast.
For experiment [11], the system named is MDA-MB-435 melanoma.
Experiment [12] concerns SW-620 colon.
Experiment [13] has as its system MCF7 breast.
Experiment [14] relates to HCT-116 colon.
Experiment [15] concerns HCC-2998 colon.
The subject of experiment [16] is KM12 colon.
Experiment [17] relates to IGROV1 ovarian.

Compounds without any hit were thinned out: in the full panel of roughly 83,000, 20% have a hit.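 The endpoint reported here, percent growth, reads 100 for growth as untreated, 0 for no net growth and -100 for all cells dead.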 Values without a mark were called inactive. Active and inactive are the calls of the source. How the source made its calls: active means growth percent below 10; inactive means the rest.

On to `COC(=O)c1ccc(C)cc1`, for which the growth in experiment [1] was 102%; in [2], 103%; in experiment [3] it was 110%; in [4], 105%; in [5], 99.6%; in [6] it was 106%. The growth in experiment [7] was 99.5%; in experiment [8] it was 106%; in experiment [9], 91.4%; in experiment [10], 120%; in experiment [11] it was 101%; in experiment [12] it was 101%. The growth is 91.7% in experiment [13], 101% in experiment [14], 109% in experiment [15] and 108% in experiment [16].
For the compound `CNC(=O)c1cc(Oc2ccc3c(c2)sc2nc(-c4ccc(Cl)cc4)cn23)ccn1`, the growth in [1] is 92.4%; in experiment [2] it was 73%; in experiment [3], 113%; in experiment [4], 55.2%; in experiment [17], 87.6%; in experiment [6] it was 82.7%. Besides, the growth in [7] is 70.5%; in experiment [8], 84.7%; in experiment [9], 79%; in experiment [10], 87.8%; in experiment [11] it was 97.7%; in experiment [12] it was 97.3%. Moreover, the growth in experiment [13] is 72%; in experiment [14], 80.9%; in experiment [15], 90.1%; in experiment [16] it was 92.9%.
Regarding `CCCOC(=O)C1(O)CCCC1`, the growth in experiment [1] was 96.5%; in experiment [2], 102%; in experiment [3], 87.2%; in [4], 102%; in experiment [17], 107%; in experiment [6], 129%. Further, the growth is 108% in [8]; 97.2% in [9]; 113% in experiment [10]; 101% in experiment [11]; 104% in experiment [12]; 97.9% in [13]. Moreover, the growth in [14] is 97.3%; in experiment [15], 108%; in experiment [16] it was 116%.
Turning to `Nc1cc2c(cc1N)-c1cc(N)c(N)cc1C2`, the growth in experiment [1] was 95.9%; in [2], 103%; in experiment [3], 109%; in experiment [4], 108%; in experiment [17], 97.6%; in experiment [6], 109%. For the same compound, the growth in experiment [7] is 94.3%; in experiment [8], 111%; in [9], 110%; in experiment [10], 79.7%; in experiment [11], 108%; in experiment [12], 102%. Also, the results for the growth in [14], in experiment [15] and in experiment [16] were 104%, 105% and 101%, respectively.
On to `Cc1ccc2c(c1)C(C)Cc1c(ncnc1-n1cnc3ccccc31)N2C` (centres undefined), for which the growth was 21.8% in experiment [1]; 21.3% in experiment [2]; 42.8% in experiment [3]; 30% in [4]; 37.6% in experiment [17]; -34.7% (active) in experiment [6]. The growth was 8.03% (active) in [7]; 17% in experiment [8]; 50.3% in experiment [9]; -1.38% (active) in [10]; -47.9% (active) in experiment [11]; 21.6% in experiment [12]. Moreover, the growth in experiment [13] was 13.5%; in experiment [14] it was 5.53% (active); in experiment [15] it was 17.4%; in [16] it was 13.8%.
`COc1ccc(-c2cn[nH]c2-c2cc(OC)c3c(c2)OCCO3)cc1`: the growth in experiment [2] is 26.1%; in experiment [3] it was 48.1%; in experiment [4] it was 73.7%; in [5], 15.9%; in experiment [17] it was 50.2%; in [6], -36.6% (active). For the same compound, the growth was 3.05% (active) in experiment [7]; 9.78% (active) in experiment [8]; 49.5% in experiment [9]; 53.3% in experiment [10]; 25.5% in experiment [12]; 19.6% in experiment [13]. In addition, the growth is 10.5% in experiment [14], 25.3% in experiment [15] and 3.46% (active) in experiment [16].
As to `Nc1c(C(=O)c2ccc(F)cc2)sc2nc3c(cc12)CCCC3`, the growth is 78.5% in [2]; 97% in experiment [3]; 83.9% in experiment [4]; 73.1% in [5]; 77.1% in experiment [17]; 87.6% in experiment [6]. For the same compound, the growth in experiment [8] was 44.8%; in [9], 79.9%; in experiment [10], 90.7%; in [11] it was 22.5%; in experiment [12] it was 81%; in experiment [13], 80.4%. Further, the growth in experiment [14] is 72.2%; in experiment [15] it was 76.7%; in experiment [16], 66.2%.
For the compound `NC(=O)c1ccc2c(c1)OCO2`, the growth in experiment [2] is 108%; in [3] it was 113%; in experiment [4], 103%; in experiment [5], 130%; in [6], 107%; in [7], 98.7%. The growth was 97% in [8]; 111% in experiment [9]; 110% in [10]; 100% in experiment [11]; 98% in experiment [12]; 95.6% in experiment [13]. Also, the growth in experiment [14] was 101%; in experiment [15], 100%; in experiment [16], 103%.
Take `O=C(NCCCN1CCN(CCCNC(=O)C2CCCCC2)CC1)C1CCCCC1`: the growth in experiment [2] is 101%; in experiment [3], 104%; in [4], 102%; in experiment [5], 91.6%; in experiment [17], 104%; in [6], 99.3%. In addition, the growth in experiment [7] was 102%; in [8] it was 112%; in experiment [9], 90%; in experiment [10] it was 96.4%; in experiment [11] it was 96.4%; in [12], 95%. The growth in experiment [13] is 95.7%; in [14], 95.6%; in [15] it was 99.9%; in experiment [16], 104%.
